Compound activity as filed in PubChem.
Hits are enriched below; roughly 0.86% of the tested compounds scored in any of these assays.
CDC25B CDK2 inh: human CDC25B-CDK2/CyclinA binding inhibition; hit rate 0.72% among 94,000; z-score (concentration not given with the values); HTRF CDC25B-CDK2/CyclinA binding, anti-His/anti-Flag; active compounds read high; P30305+P24941; AID 1259370; in the data active means z-score above about 3.2
TAR Tat displ: HIV-1 TAR-Tat binding disruption; HIV-1 TAR RNA, Tat peptide displacement FRET; active compounds read high; z-score (test concentration not listed); hit rate 0.6% among 100,000; AID 1259389; active means z-score of 3 or more in at least 2 runs
Of the large screens only hits and unclear results are named; the others gave an inactive call.

Cc1cccnc1NC(=O)C1CC(=O)OC12CCCCC2 (stereo unspecified)	CDC25B CDK2 inh 14
CN(C)c1ccc(CNc2n[nH]c(-c3ccco3)n2)cc1	CDC25B CDK2 inh 14.9
Oc1ccc(Cl)cc1C=Nc1ccc2cn[nH]c2c1	CDC25B CDK2 inh 9.1 (no result: TAR Tat displ)
O=C(O)C1CCCN(c2ncccn2)C1 (stereo unspecified)	none
O=C(CCSCCc1ccncc1)N1CCOCC1	none (no result: CDC25B CDK2 inh)
COc1ccc(CN2C(=O)c3cccnc3C2=O)cc1S(=O)(=O)NCc1cccs1	none (no result: CDC25B CDK2 inh)
Fc1ccc(CSc2ccc3nnc(-c4ccccc4)n3n2)cc1	none (no result: TAR Tat displ)
COc1ccc(C2=C(C)C(Nc3cc(OC)ccc3OC)=NS2(=O)=O)cc1	none
Cc1cccc(-n2cc(-c3ccccc3)c3c(NCc4ccco4)ncnc32)c1	none (no result: CDC25B CDK2 inh)
Cc1ccc(/C(O)=C2\C(=O)C(=O)N(CCCN3CCOCC3)C2c2ccco2)cc1 (stereo unspecified)	none
CN1C(=O)c2cc(C(=O)NCCc3cccs3)nn2CC1(C)C(=O)NC1CCCC1 (stereo unspecified)	none (no result: CDC25B CDK2 inh)
N#CC1=C2SCN(C3CCCCC3)CN2C(=O)CC1c1ccccc1Cl (stereo unspecified)	none
N#Cc1c(NC(=O)C2CC(=O)OC23CCCCC3)sc2c1CCCCC2 (stereo unspecified)	none
O=C(O)c1ccnc(-c2cc(C(=O)O)ccn2)c1	none (no result: TAR Tat displ)
Cn1c(=O)n(Cc2ccccc2)c(=O)c2c1nc1n2CCN1c1ccc(F)cc1	none (no result: CDC25B CDK2 inh)
O=C(CN1C(=O)c2ccccc2S1(=O)=O)NCc1ccncc1	none
Cc1nc2nc(C)c(CCC(=O)Nc3ccc(Br)c(C)c3)c(C)n2n1	none (no result: TAR Tat displ)
CCOC(=O)c1cc2c(C)nc3ccc(OC)cc3c2o1	none
Cc1ccc(S(=O)(=O)Nc2ccc(O)c3ncccc23)cc1	CDC25B CDK2 inh 14.5
COc1cccc2c1Oc1[nH]c(-c3ccc(C(=O)O)cc3)nc(=S)c1C2	TAR Tat displ 33
CC1CN(C(=O)CCC(=O)NCc2ccco2)c2cc(Cl)ccc2O1 (stereo unspecified)	none
N#CC1=C2SCN(C3CCCCC3)CN2C(=O)CC1c1ccccc1 (stereo unspecified)	none
Cc1ccc2nc(NC3=NCN(CCN4CCOCC4)CN3)nc(C)c2c1	none
Nc1ccc(-c2nc3c(Cl)c(N)ccc3[nH]2)cc1	TAR Tat displ 3.7
COc1ccc(OCC(=O)Nc2nn3c(-c4ccco4)nnc3s2)cc1	TAR Tat displ 25
COc1ccc(Nc2nc(-c3ccccn3)cs2)cc1	none
CCOc1ccc(Br)cc1CNc1ccc2[nH]c(=O)[nH]c2c1	CDC25B CDK2 inh 7.5
C=CC1=C(C(=O)O)N2C(=O)[C@@H](NC(=O)C(=NO)c3csc(N)n3)[C@H]2SC1	TAR Tat displ 33 (no result: CDC25B CDK2 inh)
CC1(C)OC(=O)C(=CNc2ccc(F)c(Cl)c2)C(=O)O1	none (no result: TAR Tat displ)
NC(=O)CN1C(=O)C(O)(CC(=O)c2ccc(F)cc2)c2ccccc21 (stereo unspecified)	CDC25B CDK2 inh 16
CC1O[C@@H](Oc2c(-c3ccc(O)c(O)c3)oc3cc(O)cc(O)c3c2=O)[C@H](O)[C@H](O)[C@H]1O (stereo partly specified)	none (no result: CDC25B CDK2 inh)
COc1ccc(C2CC(=O)N3CN(CCCc4ccccc4)CSC3=C2C#N)cc1OC (stereo unspecified)	CDC25B CDK2 inh 5.8
COc1ccc2c(c1)oc(=O)c1ccccc12	none
N#C/C(=C/Nc1cc(Cl)cc(Cl)c1)c1nc(-c2ccc3c(c2)OCO3)cs1	none (no result: TAR Tat displ)
CC(=O)N1N=C(c2cccc3ccccc23)OC1c1cc(C)nc2ccccc12 (stereo unspecified)	none (no result: CDC25B CDK2 inh)
COc1ccc2sc(C(=O)O)c(Br)c2c1	none
CN(C)c1ccc(C(O)C(=O)c2cccs2)cc1 (stereo unspecified)	none
CN(C)c1ccc(O)c2c1C[C@H]1C[C@H]3[C@H](N(C)C)C(=O)C(C(N)=O)=C(O)[C@@]3(O)C(=O)C1=C2O	TAR Tat displ 19.6 (no result: CDC25B CDK2 inh)
COc1ccc(-n2c(C)cc(CNS(=O)(=O)c3ccc(OC)c(Cl)c3)c2C)cc1	none (no result: CDC25B CDK2 inh)
CC1CCN(C(=O)CSc2nc(-c3ccco3)nc3cc(=O)[nH]n23)CC1	TAR Tat displ 9.2 (no result: CDC25B CDK2 inh)
COc1ccc(NC(=O)c2cc3c(s2)-c2ccccc2SC3)cc1OC	none
COC(=O)c1cc2sccc2n1CC(=O)c1ccccc1	CDC25B CDK2 inh 9.2
Cc1ccc(-c2nc3ccc(N)cc3[nH]2)cc1	none
CCc1ccc(OC(=O)CSc2nc(-c3ccccc3)nc3cc(=O)[nH]n23)cc1	none (no result: CDC25B CDK2 inh)
N[C@H](C(=O)O)[C@H]1C[C@@H]1C(=O)O	CDC25B CDK2 inh 7.7 (no result: TAR Tat displ)
O=c1[nH]c2ccc(NCC#Cc3ccccc3)cc2[nH]1	none
O=C(CSc1ccsc1[N+](=O)[O-])Nc1cc(F)ccc1F	none
FC(F)(F)c1nnc2sc(C3COc4ccccc4O3)nn12 (stereo unspecified)	none
O=C(Cc1cccs1)Nc1ccc2[nH]c(=O)[nH]c2c1	none (no result: CDC25B CDK2 inh)
CC(C)NC(=O)c1sc(=S)n2c1[nH]c(=O)c1ccc(C(=O)NCCCN3CCCC3=O)cc12	TAR Tat displ 8.5 (no result: CDC25B CDK2 inh)
CC(=O)Nc1nn2c(-c3ccco3)nnc2s1	none
COC(=O)c1[nH]c2sc3c(c2c1-n1cccc1)CCCC3	CDC25B CDK2 inh 13.2
CCC(=O)n1/c(=N/C(=N)N)nc(C)c2ccc(C)cc21	CDC25B CDK2 inh 9 (no result: TAR Tat displ)
O=C1Nc2c(C(=O)O)cccc2C1=O	TAR Tat displ 21
CCOc1cc(CNc2ccc3[nH]c(=O)[nH]c3c2)cc(Br)c1OC	CDC25B CDK2 inh 6.1
Cc1ccnc(Nc2nc(-c3ccc(O)cc3)cs2)c1	none
